{"source": "PubChem BioAssay (NCI)", "note": "The panel holds about 83,000 compounds, 20% with a hit somewhere; the sample as a whole holds those more often.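 Note: values are percent growth. 100 is the growth of untreated cells, values between 100 and 0 indicate rising inhibition; between -100 and 0 indicates cell death.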 Values without a mark were called inactive. Calls of active or inactive are those of the source. The calls were made as follows: active = growth percent below 10; inactive = the rest."}
{"system": "DU-145 prostate", "assay": "NCI-60 one-dose screen, 48 h (100 = growth as untreated, 0 = no growth, -100 = all killed)", "conditions": "10 µM unless noted"}
{"smiles": "O=S(=O)(NCCNc1nccc(-c2c(-c3cccc(O)c3)nc3occn23)n1)c1ccccc1", "growth": "97.7%"}
{"smiles": "COc1ccc(C(=O)c2cc(C)c(OC)c(C)c2)c(OC)c1N(C(=O)CCl)C(=O)CCl", "growth": "0.0631% (active)"}
{"smiles": "O=C(/C=C/c1ccc[nH]1)c1ccc(-n2ccc(C(F)(F)F)n2)c(F)c1", "growth": "99.8%"}
{"smiles": "COc1ccc(C(=O)C2C(C#N)C(C#N)C3c4ccccc4C=CN23)cc1", "note": "(stereo not drawn)", "growth": "103%"}
{"smiles": "c1ccc(-c2cn3c(ccc4ccccc43)n2)cc1", "growth": "87.8%"}
{"smiles": "CNC(=O)c1cccc(Cn2nc(C)c(NC(=O)c3ccc(COc4ccc(C(F)(F)F)cc4C)cc3)c2C)n1", "growth": "61.2%"}
{"smiles": "COc1ccc(OC)c(-c2cc(-c3ccc(Cl)cc3)c3c(N)c(C(=O)c4ccc(Cl)cc4)sc3n2)c1", "growth": "107%"}
{"smiles": "CCCOc1ccc(/C=N/Nc2cc(C)nc3ccc(Cl)cc23)cc1", "growth": "24.2%"}
{"smiles": "O=C(Cc1ccccc1)NNc1nc(Cl)nc(N2CCN(C(c3ccccc3)c3ccccc3)CC2)n1", "growth": "110%"}
{"smiles": "C#CCNC(=O)[C@H](Cc1ccccc1)NC(=O)[C@]12CC[C@@H](C(=C)C)[C@@H]1[C@H]1CC[C@@H]3[C@@]4(C)CCC(=O)C(C)(C)[C@@H]4CC[C@@]3(C)[C@]1(C)CC2", "growth": "91.6%"}
{"system": "K-562 leukemia", "assay": "NCI-60 one-dose screen, 48 h (100 = growth as untreated, 0 = no growth, -100 = all killed)", "conditions": "10 µM unless noted"}
{"smiles": "CC(=O)CCC(=O)OCc1cc(=O)c(O)co1", "growth": "102%"}
{"smiles": "O=C(c1nc2ccccc2[nH]1)C1C(c2ccc(Cl)cc2)C2CC3CCCC[C@H]3N2[C@@]12C(=O)Nc1cc(Cl)ccc12", "note": "(stereo partly drawn)", "growth": "29%"}
{"smiles": "COc1cccc(-c2nc3occn3c2-c2ccnc(NCCNS(=O)(=O)c3cccc4ccccc34)n2)c1", "growth": "95.1%"}
{"smiles": "COc1cc(-c2n/c(=C\\c3c(O)[nH]c4ccc(Cl)cc34)cc3c2=Nc2ccccc2-3)ccc1F", "growth": "13.4%"}
{"smiles": "NNC(=O)c1ccc(-n2nc(-c3ccccc3)c3ccccc32)cc1", "growth": "84.1%"}
{"smiles": "O=C1Nc2cc(-c3cccc(O)c3)ccc2/C1=C/c1ccc[nH]1", "growth": "5.66% (active)"}
{"smiles": "COc1cccc(/C=N/NC(=O)c2cnn3c2NC(c2ccccc2)C3)c1Oc1ccccc1", "note": "(stereo not drawn)", "growth": "36%"}
{"smiles": "S=c1cc(S)c2cc(Br)ccc2[nH]1", "growth": "94.9%"}
{"smiles": "O=C(NCCc1ccccc1)Nc1ccc2cc3ccc(NC(=O)NCCc4ccccc4)cc3nc2c1", "growth": "1.41% (active)"}
{"smiles": "CCN(CC)CCCC(C)Nc1cc(O)cc2cccnc12", "note": "(stereo not drawn)", "growth": "87.4%"}
{"smiles": "CCOC(=O)C1=C(C)NC(SCc2cc(=O)oc3ccc(F)cc23)=N[C@@H]1c1cccc2ccccc12", "growth": "79.7%"}
{"smiles": "COc1ccc(C(=O)c2cc(OC)c(OC)c(OC)c2)cc1O", "growth": "8.98% (active)"}
{"smiles": "CCCOC(=O)N[C@H]1CCc2c(Cl)c(OC)c(OC)c(OC)c2-c2ccc(SC)c(=O)cc21", "growth": "9.67% (active)"}
{"smiles": "Cc1ccc(/C=N/NC(=O)CSc2nc3ccccc3c(=O)n2Cc2ccc(S(N)(=O)=O)cc2)cc1", "growth": "63.3%"}
{"smiles": "O=C(CCN1CCCC1)Nc1ccc2c(NCCCCc3ccccc3)c3ccccc3nc2c1", "growth": "-31.2% (active)"}
{"smiles": "CSc1nc2sc3cccc(Cl)c3n2c(=N)c1C#N", "growth": "106%"}
{"smiles": "C#CCNC(=O)c1cccc2c1cc(C)n2-c1nc2c(c(NCc3ccccc3)n1)CCCC2", "growth": "6.56% (active)"}
{"smiles": "Cc1ccc(S(=O)(=O)NNC(=O)/C(=C\\c2ccc(Cl)cc2)c2nc3ccccc3s2)cc1", "growth": "84%"}
{"smiles": "O=[N+]([O-])CC(c1ccccc1)c1c[nH]c2ccccc12", "note": "(stereo not drawn)", "growth": "10%"}
{"smiles": "Nc1nc(Nc2ccccc2SSc2ccccc2Nc2nc(N)nc(-c3ccc(C(F)(F)F)cc3)n2)nc(-c2ccc(C(F)(F)F)cc2)n1", "growth": "55%"}
{"smiles": "CCCCCC(=O)Oc1ccc(/C(=C(\\C)c2ccccc2)c2ccc(OCCN3CCCCC3)cc2)cc1", "growth": "20.1%"}
{"smiles": "C/C(=N\\Nc1cc(C)nc2ccc(Br)cc12)c1ccc([N+](=O)[O-])cc1", "growth": "11.3%"}
{"smiles": "COc1cccc(-c2ccc3c(c2)NC(=O)/C3=C\\c2ccc[nH]2)c1", "growth": "12.4%"}
{"smiles": "CCC(=O)Oc1ccc(/C(=C(\\C)c2ccccc2)c2ccc(OCCN3CCCCC3)cc2)cc1", "growth": "17.1%"}
{"smiles": "COc1cc(CC(=O)c2ccc(O)c(OC)c2)ccc1O", "growth": "89.1%"}
{"smiles": "Brc1ccc2[nH]cc(-c3cncn3CCc3ccccc3)c2c1", "growth": "27.3%"}
{"smiles": "CCNC(=O)Oc1ccc(/C(=C(\\C)c2ccccc2)c2ccc(OCCCN(C)C)cc2)cc1", "growth": "14.4%"}
{"smiles": "O=C(/C=C/c1ccc(F)cc1)c1ccc(NC(=O)N2CCN(c3cc4c(cc3F)c(=O)c(C(=O)O)cn4C3CC3)CC2)cc1", "growth": "91.2%"}
{"smiles": "O=S(=O)(NCCNc1nccc(-c2c(-c3cccc(O)c3)nc3occn23)n1)c1ccccc1", "growth": "68.4%"}
{"smiles": "COc1ccc(C(=O)c2cc(C)c(OC)c(C)c2)c(OC)c1N(C(=O)CCl)C(=O)CCl", "growth": "9.77% (active)"}
{"smiles": "O=C(/C=C/c1ccc[nH]1)c1ccc(-n2ccc(C(F)(F)F)n2)c(F)c1", "growth": "77.4%"}
{"smiles": "COc1ccc(C(=O)C2C(C#N)C(C#N)C3c4ccccc4C=CN23)cc1", "note": "(stereo not drawn)", "growth": "73.1%"}
{"smiles": "c1ccc(-c2cn3c(ccc4ccccc43)n2)cc1", "growth": "20.8%"}
{"smiles": "CNC(=O)c1cccc(Cn2nc(C)c(NC(=O)c3ccc(COc4ccc(C(F)(F)F)cc4C)cc3)c2C)n1", "growth": "30.4%"}
{"smiles": "COc1ccc(OC)c(-c2cc(-c3ccc(Cl)cc3)c3c(N)c(C(=O)c4ccc(Cl)cc4)sc3n2)c1", "growth": "118%"}
{"smiles": "CCCOc1ccc(/C=N/Nc2cc(C)nc3ccc(Cl)cc23)cc1", "growth": "-37% (active)"}
{"smiles": "O=C(Cc1ccccc1)NNc1nc(Cl)nc(N2CCN(C(c3ccccc3)c3ccccc3)CC2)n1", "growth": "9.78% (active)"}
{"smiles": "C#CCNC(=O)[C@H](Cc1ccccc1)NC(=O)[C@]12CC[C@@H](C(=C)C)[C@@H]1[C@H]1CC[C@@H]3[C@@]4(C)CCC(=O)C(C)(C)[C@@H]4CC[C@@]3(C)[C@]1(C)CC2", "growth": "31.8%"}
